Potency data for 31 molecules are collected here from PubChem BioAssay (NCATS).

Results filed as inconclusive are left out. Where a call stands in place of a potency, no number is given. Activity calls are given as the source filed them. Calls come from the whole dose curve; as a rule, active = well fitted inhibition curve with a large enough effect; inconclusive = small, poorly fitted or top-dose-only effect; inactive = flat fitted curve, though single readings scatter. Residues, ends and D or L forms follow the SMILES beside them. *: point of attachment. Cbz = O=C(OCc1ccccc1)*
Potency is the fitted concentration of half-maximal effect.

Chain of Ubiquitin carboxyl-terminal hydrolase 1 (Homo sapiens) (O94782 whole entry, looked up): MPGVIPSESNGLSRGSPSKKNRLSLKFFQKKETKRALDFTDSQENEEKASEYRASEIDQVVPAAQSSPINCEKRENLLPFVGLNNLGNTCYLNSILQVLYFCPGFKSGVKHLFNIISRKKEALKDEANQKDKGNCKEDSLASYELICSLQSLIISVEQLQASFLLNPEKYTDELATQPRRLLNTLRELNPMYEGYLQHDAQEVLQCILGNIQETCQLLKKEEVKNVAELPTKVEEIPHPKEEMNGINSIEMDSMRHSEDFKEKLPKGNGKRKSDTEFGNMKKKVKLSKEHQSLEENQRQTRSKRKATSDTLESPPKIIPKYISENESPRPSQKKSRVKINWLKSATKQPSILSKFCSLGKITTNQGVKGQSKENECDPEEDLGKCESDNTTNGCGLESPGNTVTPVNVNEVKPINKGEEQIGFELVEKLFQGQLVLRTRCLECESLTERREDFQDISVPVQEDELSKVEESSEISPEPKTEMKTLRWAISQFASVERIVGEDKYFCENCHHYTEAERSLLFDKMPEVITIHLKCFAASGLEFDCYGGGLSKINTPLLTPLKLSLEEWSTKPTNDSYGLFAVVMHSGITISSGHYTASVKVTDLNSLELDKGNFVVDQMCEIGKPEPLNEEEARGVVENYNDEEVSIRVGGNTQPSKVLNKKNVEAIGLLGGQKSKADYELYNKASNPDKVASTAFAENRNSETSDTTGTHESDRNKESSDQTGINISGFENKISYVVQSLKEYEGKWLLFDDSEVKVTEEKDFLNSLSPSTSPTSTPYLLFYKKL

This assay concerns the target Ubiquitin carboxyl-terminal hydrolase 1 (Homo sapiens) (UniProt O94782). Kind of assay: Inhibitors of USP1/UAF1: Pilot qHTS (AID 504865). Note: nearly all actives have a fitted effect of over 35% in size. Particulars: purified USP1/UAF1, Ub-rhodamine cleavage fluorescence; series mostly up to 114 µM. Summed up: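 Deubiquitinase activity followed as kinetic rhodamine fluorescence release from 150 nM Ub-Rho. 1 nM USP1/UAF1 with compound, after 15 min room-temperature preincubation, in HEPES pH 7.8 buffer containing TCEP, EDTA, BSA and Tween-20.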
Background: qHTS replaces the single test concentration by a dilution series.
For the molecule `COc1ccc(C(=O)NCc2cccnc2)cc1C(=O)NCc1cccnc1`, the Potency entry is “inactive”.

As to `O=c1cc(O)cc(/C=C/c2ccc(O)c(O)c2)o1`, the Potency result is “inactive”.

Consider `Oc1ccc(/C=C/c2ccc(/C=C/c3ccc(O)cc3)c(Br)c2)cc1`, for which the Potency result was “inactive”.

Take `COc1cc(CC(=O)O)ccc1O`: the Potency result was “inactive”.

Regarding `Cc1ccc([N+](=O)[O-])cc1S(=O)(=O)N(C)C`, the Potency entry is “inactive”.

In the case of `Nc1ncnc2c1nc(Sc1ccc(Cl)cc1)n2[C@H]1OC2COP(=O)(O)O[C@@H]2C1O` (stereo partly specified), the Potency result is “inactive”.

`COc1cc(/C=C(\C#N)C(=O)c2ccc(O)c(O)c2)cc(I)c1O`: the Potency was 50.1 µM (active).

Turning to `Nc1nc2c(cnn2CCc2ccccc2)c2nc(-c3ccco3)nn12`, the Potency result was “inactive”.

Regarding `S=C(S)N1CCCC1`, the Potency entry is “inactive”.

`CC(C)NC[C@H](O)COc1ccc(CC(N)=O)cc1`: the Potency result was “inactive”.

In the case of `CC(/C=C/c1cccc(Oc2ccc(F)cc2)c1)N(O)C(N)=O` (stereo unspecified), the Potency result is “inactive”.

With `O=C(OCCN1CCOCC1)C1(c2ccccc2)CCCCC1`, the Potency entry is “inactive”.

`Cc1nc2n(c(=O)c1CCN1CCC(c3noc4cc(F)ccc34)CC1)CCCC2O` (stereo unspecified): the Potency result was “inactive”.

Take `Cc1nc2c(OCc3ccccc3)cccn2c1CC#N`: the Potency result is “inactive”.

On to `Nc1nc2[nH]c(=O)cnc2c(=O)[nH]1`, for which the Potency result was “inactive”.

On to `NC1(C(=O)O)CCc2cc(C(=O)O)ccc21` (stereo unspecified), for which the Potency result is “inactive”.

On to `COc1ccc(-c2cc3ncc(C)n3c(Nc3ncccc3C(N)=O)n2)cc1OC`, for which the Potency entry was “inactive”.

Take `CC(N)=O`: the Potency entry was “inactive”.

Consider `CC(C)[C@H](NC(=O)OCc1ccccc1)C(=O)N[C@H](C=O)Cc1ccccc1` (Cbz-Val-Phe-aldehyde), for which the Potency result is “inactive”.

Turning to `CNCCc1cnc(CCC(c2ccccc2)c2ccccc2)[nH]1`, the Potency entry is “inactive”.

Take `Nc1ccc2c3c(cccc13)C(=O)NC2=O`: the Potency is 25.1 µM (active).

With `CN(CC[C@@H](Oc1ccc(C(F)(F)F)cc1)c1ccccc1)CC(=O)O`, the Potency result is “inactive”.

Regarding `COc1cc(C(O)C(=O)O)ccc1O` (stereo unspecified), the Potency entry was “inactive”.

Regarding `COc1ccccc1N1CCN(CCCCNC(=O)c2ccc3ccccc3c2)CC1`, the Potency entry was “inactive”.

`CCCCCCC(=O)OC1CC(C)(C)NC(C)(C)C1`: the Potency result is “inactive”.

Regarding `NCC(O)(CS(=O)(=O)O)c1ccc(Cl)cc1` (stereo unspecified), the Potency result was “inactive”.

Take `CSC(=N)N`: the Potency result is “inactive”.

Consider `O=C(O)/C=C/c1cnc[nH]1`, for which the Potency entry is “inactive”.

Regarding `N=C(N)SCCc1cnc[nH]1`, the Potency result is “inactive”.

Turning to `CC1=C(/C=C/C(C)=C/C=C/C(C)=C\C(=O)O)C(C)(C)CCC1`, the Potency entry was “inactive”.

On to `NC1CONC1=O` (stereo unspecified), for which the Potency entry was “inactive”.
